In the supplement of paper PMC8975748 one finds mean cell size data, which are given here for 40 compounds.

Molecules are shown by their SMILES. Where a name gives a salt, the structure may show the parent alone. ± gives the standard deviation of the averaged measurements.

The experiment deals with Saccharomyces cerevisiae BY4741 SeMeCo community. The experiment is described as follows: mean cell size (pixel area) (pixels); higher = larger cells. Conditions: 10 µM; 24 h; SM minimal medium. The method in brief:
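Mean cell pixel area per well was determined by automated confocal microscopy with Harmony analysis of paraformaldehyde-fixed cells. The cells, a Saccharomyces cerevisiae BY4741 community of four plasmids that each complement one auxotrophy and carry a fluorescent marker, were incubated for 24 h with drug at a final 10 µM in SM medium in 384-well plates. Numbers are averaged over 3 replicates. Same SeMeCo high-content imaging drug screen: Selleck FDA-approved drugs at 10 µM, 24 h in SM medium, 384-well plates, 3 replicates.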
The compound `Cc1c(-c2ccc(O)cc2)n(Cc2ccc(OCCN3CCCCCC3)cc2)c2ccc(O)cc12` [Bazedoxifene HCl] displayed a mean cell size of 12.54 ± 0.11.
Turning to `CCOC(=O)C1=C(COCCN)NC(C)=C(C(=O)OC)C1c1ccccc1Cl` (stereo not given) [Amlodipine], the mean cell size was 13 ± 0.37.
In the case of `C[N+](C)(C)CCOC(=O)CCC(=O)OCC[N+](C)(C)C` [Succinylcholine Chloride Dihydrate], the mean cell size amounted to 12 ± 0.24.
Next, `CC(=O)NC[C@H]1CN(c2ccc(N3CCOCC3)c(F)c2)C(=O)O1` [Linezolid]: 12.51 ± 0.11; `O=c1[nH]cnc2c1ncn2[C@H]1CC[C@@H](CO)O1` [Didanosine]: 12.4 ± 0.19; `CCN(CC)CCNC(=O)c1cc(S(C)(=O)=O)ccc1OC` [Tiapride Hydrochloride]: 12.36 ± 0.12.
Under `CC(C)NC(=N)NC(=N)Nc1ccc(Cl)cc1` [Proguanil] stands 12.3 ± 0.13; under `Cc1nccn1CC1CCc2c(c3ccccc3n2C)C1=O` (stereo not given) [Ondansetron Hydrochloride Dihydrate], 12.3 ± 0.24; under `CC(=O)OCC1=C(C(=O)O)N2C(=O)[C@@H](NC(=O)CSc3ccncc3)[C@H]2SC1` [Cephapirin Benzathine], 12.7 ± 0.17.
With `COc1ccc(CN2CCN(C(c3ccc(F)cc3)c3ccc(F)cc3)CC2)c(OC)c1OC` [Lomerizine 2HCl], the mean cell size was 12.443 ± 0.0032.
Under `CCCCCOc1ccc(-c2cc(-c3ccc(C(=O)N[C@H]4C[C@@H](O)[C@@H](O)NC(=O)[C@@H]5[C@@H](O)[C@@H](C)CN5C(=O)[C@H]([C@H](O)CC(N)=O)NC(=O)[C@H]([C@H](O)[C@@H](O)c5ccc(O)c(OS(=O)(=O)O)c5)NC(=O)[C@@H]5C[C@@H](O)CN5C(=O)[C@H]([C@@H](C)O)NC4=O)cc3)no2)cc1` [Micafungin Sodium] stands 12.4 ± 0.26; under `O=C(O)CCNC(=O)c1ccccc1` [Betamipron], 12.6 ± 0.21; under `CC[C@@]1(O)C(=O)OCc2c1cc1n(c2=O)Cc2cc3c(CN(C)C)c(O)ccc3nc2-1` [Topotecan HCl], 12.5 ± 0.14.
Next, `CC(C)c1c(C(=O)Nc2ccccc2)c(-c2ccccc2)c(-c2ccc(F)cc2)n1CC[C@@H](O)C[C@@H](O)CC(=O)O` [Atorvastatin Calcium]: 12 ± 0.14; `CN1C2CCCC1CC(NC(=O)c1nn(C)c3ccccc13)C2` (stereo not given) [Granisetron HCl]: 11.8 ± 0.16.
Under `CN1CCN2c3ncccc3Cc3ccccc3C2C1` (stereo not given) [Mirtazapine] stands 12.38 ± 0.12.
For `NC[C@H]1O[C@H](O[C@H]2[C@H](O[C@@H]3O[C@H](CO)[C@@H](O)[C@H]3O)[C@@H](O)[C@H](N)C[C@@H]2N)[C@H](N)[C@@H](O)[C@@H]1O` [Ribostamycin Sulfate], the mean cell size stood at 12.13 ± 0.035.
Next, `O=C1Nc2ccccc2C1=O` [Isatin]: 12.3 ± 0.17.
Under `COc1ccc2cc3[n+](cc2c1OC)CCc1cc2c(cc1-3)OCO2` [Berberine chloride] stands 12.5 ± 0.26.
Next, `N=C(N)NC(=O)c1nc(Cl)c(N)nc1N` [Amiloride HCl dihydrate]: 12.1 ± 0.19.
In the case of `Cc1ncc([N+](=O)[O-])n1CCOC(=O)c1ccccc1` [Metronidazole Benzoate], the mean cell size came to 12.382 ± 0.0058.
As for `CN(C)[C@@H]1C(O)=C(C(N)=O)C(=O)[C@@]2(O)C(O)=C3C(=O)c4c(O)ccc(Cl)c4[C@@H](O)[C@H]3C[C@@H]12` [Demeclocycline HCl], the mean cell size was determined as 12.5 ± 0.32.
Under `N[C@H]1CONC1=O` [L-Cycloserine] stands 11.54 ± 0.047; under `O=C(O)CCC(=O)OC[C@@H](NC(=O)C(Cl)Cl)[C@H](O)c1ccc([N+](=O)[O-])cc1` [Chloramphenicol sodium succinate], 12.13 ± 0.03.
Next, `CC1=C[C@H]2C(=O)O[C@H]3C[C@@H](C/C=C(\C)C[C@@H](C)/C=C/C=C4\CO[C@H](/C1=N\O)[C@@]42O)O[C@@]1(CC[C@H](C)[C@@H](C)O1)C3.CC[C@H]1O[C@]2(CC[C@@H]1C)C[C@@H]1C[C@@H](C/C=C(\C)C[C@@H](C)/C=C/C=C3\CO[C@@H]4/C(=N\O)C(C)=C[C@@H](C(=O)O1)[C@]34O)O2` [Milbemycin Oxime]: 12.36 ± 0.099; `O=C1c2cccc3c2[C@H](CCC3)CN1[C@@H]1CN2CCC1CC2` [Palonosetron]: 12.2 ± 0.14; `CN1CCN(C2=Nc3cc(Cl)ccc3Nc3ccccc32)CC1` [Clozapine]: 12.4 ± 0.21.
Next, `CNCC[C@H](Oc1cccc2ccccc12)c1cccs1` [Duloxetine HCl]: 12.5 ± 0.21; `NC(=O)N/N=C/c1ccc([N+](=O)[O-])o1` [Nitrofural]: 12.84 ± 0.1; `COc1ccc(C[C@H](N)C(=O)N[C@H]2[C@@H](O)[C@H](n3cnc4c(N(C)C)ncnc43)O[C@@H]2CO)cc1` [Puromycin 2HCl]: 12.5 ± 0.13.
`Cc1cc(C)nc(NS(=O)(=O)c2ccc(N)cc2)n1` [Sulfamethazine] returned a mean cell size of 12.5 ± 0.25.
The compound `OC(Cn1cncn1)(Cn1cncn1)c1ccc(F)cc1F` [Fluconazole] had a mean cell size of 11.98 ± 0.059.
Under `CN1[C@@H](CC(=O)c2ccccc2)CCC[C@H]1C[C@H](O)c1ccccc1` [Lobeline hydrochloride] stands 12.5 ± 0.23; under `Nc1cc(C(Cl)=C(Cl)Cl)c(S(N)(=O)=O)cc1S(N)(=O)=O` [Clorsulon], 12.46 ± 0.016; under `NC[C@H]1O[C@H](O[C@H]2[C@H](O)[C@@H](O[C@H]3O[C@H](CO)[C@@H](O)[C@H](N)[C@H]3O)[C@H](N)C[C@@H]2N)[C@H](O)[C@@H](O)[C@@H]1O` [Kanamycin sulfate], 11.9 ± 0.26.
Next, `CO/N=C(\C(=O)N[C@@H]1C(=O)N2C(C(=O)O)=C(CSc3nc(C)c(CC(=O)O)s3)CS[C@H]12)c1csc(N)n1` [Cefodizime Sodium]: 12.4 ± 0.13; `O=C1C(N(CO)C(=O)NCO)N(CO)C(=O)N1CO` (stereo not given) [Diazolidinyl urea]: 12.1 ± 0.16.
Under `C=CC[N+]1([C@H]2C[C@H]3[C@@H]4CC[C@H]5C[C@H](O)[C@@H](N6CCOCC6)C[C@]5(C)[C@H]4CC[C@]3(C)[C@H]2OC(C)=O)CCCC1` [Rocuronium Bromide] stands 12.44 ± 0.065; under `CN(C)[C@@H](CCOc1cccc2ccccc12)c1ccccc1` [Dapoxetine HCl], 12.3 ± 0.037.
For `COCCCC/C(=N\OCCN)c1ccc(C(F)(F)F)cc1` [Fluvoxamine maleate], the mean cell size amounted to 12.3 ± 0.13.
